# In PubChem BioAssay AID2284326 (EPA ToxCast):
# Inconclusive results are not listed. Activity calls are given as the source filed them. The calls were made as follows: active = hit-call score of the fitted dose curve at least 0.9, where 1 is the maximum; inconclusive = response in the unintended direction; inactive = score below 0.9.
# Test system: TPO (gene 7173)
# Test: CCTE_GLTED_hTPO: CCTE's human Thyroperoxidase (hTPO) Inhibition Assay, Great Lakes Toxicology and Ecology Division (GLTED) Lab
# Method: CCTE_GLTED_hTPO is a cell-free, single-readout assay designed to test the inhibitory activity of chemicals toward human thyroperoxidase (TPO) protein. Uninhibited enzyme converts Amplex UltraRed to a fluorescent product. Measurements were taken 0.5 hour after chemical dosing in a 96-well plate. CCTE_GLTED_hTPO is the assay component measured from the CCTE_GLTED_hTPO assay. It is designed to make measurements of enzyme activity, a form of enzyme reporter, as detected with […] by Fluorescence technology.Data from the assay component CCTE_GLTED_hTPO was analyzed at the assay endpoint CCTE_GLTED_hTPO in the positive analysis fitting direction relative to DMSO as the negative control and baseline of activity. Using a type of enzyme reporter (the Amplex UltraRed assay), loss-of-signal activity can be used to understand decreased peroxidase activity in the presence of excess […]. To generalize the intended target to other relatable targets, this assay endpoint is annotated to the 'oxidoreductase' intended target family, where the subfamily is 'peroxidase'.
# […]
Compound,AC50,outcome
O=C(O)C(F)(OC(F)(F)C(F)(F)C(F)(F)F)C(F)(F)F (stereo not drawn),40.2 µM (active),–
O=S(=O)(O)C(F)(F)C(F)(F)C(F)(F)C(F)(F)C(F)(F)C(F)(F)C(F)(F)C(F)(F)F,285 µM (active),–
O=C(O)C(F)(F)C(F)(F)C(F)(F)C(F)(F)C(F)(F)C(F)(F)C(F)(F)C(F)(F)F,–,inactive
